# Source: PubChem BioAssay (several laboratories)
# Hits are enriched below; roughly 5.7% of the tested compounds scored in any of these assays.
# FAS TE block: inhibitors of human fatty acid synthase thioesterase domain; 0.67% of 360,000 active; P49327; inhibition, % at 15 µM; AID 602261; recombinant FAS-TE, OMFH fluorogenic substrate, fluorescence endpoint;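 active = compounds whose normalised, plate-corrected inhibition of enzyme fluorescence in the single-dose primary screen is 50% or more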;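 note: 0% = DMSO with enzyme and 100% = substrate without enzyme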
# Myeloid diff MLP: myeloid differentiation induction | ER-HoxA9 myeloid progenitors, lysozyme-GFP differentiation, flow cytometry | calls only at 10 µM | 1% of 360,000 active | AID 624256;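 active = normalized GFP-positive differentiation at or above the plate's own cutoff, the solvent-only control mean plus 3 SD; inconclusive = no clear call, values can overlap the other calls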;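 note: cells exposed to compound for four days before flow analysis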
# GRIN3A LBD mod: modulators (binders) of human NR3A ligand-binding domain; 2.5% of 340,000 active; NR3A LBD differential scanning fluorimetry, Tm shift; 0% = protein alone, 100% = glycine-bound protein; AID 1259313; Tm shift relative to glycine control, % at 25 µM;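 active = melting temperature shift of at least 10% of the positive control shift, at one fixed dose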
# MPTP inh: inhibitors of mitochondrial permeability transition pore | isolated mouse mitochondria, Ca2+ swelling absorbance, 30 min | inhibition, % at 10 µM | 1.4% of 360,000 active | AID 602449;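 active = inhibition of 50% or more, scaled per plate between neutral and stimulator controls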;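 note: 0% = DMSO wells given calcium and 100% = 1 mM EGTA wells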
# rCAG binder: binds r(CAG) RNA repeats. 1.3% of 370,000 active. AID 651821. inhibition, % at 3 µM. r(CAG) RNA repeat, TO-PRO-1 dye displacement fluorescence;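 active = inhibition above the plate cutoff, the mean of all test compounds on that plate plus 3 SD, cut at about 35% in these data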;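 note: 0% = DMSO alone and 100% = 100 µM mitoxantrone as full dye displacement; higher means more dye released from RNA so lower well fluorescence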
# Numbers without * were called inactive; i = inactive; ? = inconclusive; nt = no result shown; + = active, no number.
SMILES,FAS TE block,Myeloid diff MLP,GRIN3A LBD mod,MPTP inh,rCAG binder
COCc1cc(N2CCN(C(=O)OC(C)(C)C)C[C@H]2C)ccc1Br,nt,nt,nt,nt,0
C[C@@H](c1ccccc1)N1C[C@H](COCc2ccccc2)Oc2cc(N3CC[C@@H](O)C3)ccc2S1(=O)=O,40,+,nt,1,6
CC(C)CC(=O)NC(=S)Nc1ccc(NC(=O)c2ccco2)cc1,-3,i,19*,1,2
Cc1cc(C)n(C(=O)CNc2cccc(Cl)c2C)n1,5,i,10*,0,-1
COC(=O)c1cc(NC(=O)Cc2coc3cc(OC)ccc23)cc(C(=O)OC)c1,21,i,-8,1,-3
OCC1OC(C(N=Nc2ccccc2)=NNc2ccccc2)C(O)C1O (stereo not given),nt,nt,nt,nt,7
O=C(NCCCN1CCOCC1)c1ccc(Sc2ccc(Br)cc2)c([N+](=O)[O-])c1,20,+,1,-2,2
COC(=O)[C@]12C[C@H](CC(=O)NCCC(C)C)C(=O)N(Cc3ccco3)C1=C[C@H](C1CCCC1)O[C@@H]2C,nt,nt,nt,nt,2
CN(C)S(=O)(=O)c1cccc(C(=O)Nc2ccc(C(=O)Nc3cccc(S(N)(=O)=O)c3)cc2)c1,3,i,21*,0,7
O=C(c1ccc(N2CCCCC2)c([N+](=O)[O-])c1)N(c1ccccn1)c1ccccn1,-9,i,0,-1,-4
CCOc1ccc2c(c1)ncn2Cc1ccccc1,-5,i,0,3,-5
C[C@H](NC(=O)C1CCN(S(=O)(=O)c2ccccc2)CC1)C(=O)NCc1cccc(Cl)c1,6,i,-2,-2,-2
O=C(COC(=O)c1ccco1)Nc1ccc(Br)cc1,4,i,11*,0,1
CN(C)CCN(C(=O)c1ccc(C(=O)c2ccccc2)cc1)c1nc2cc3c(cc2s1)OCCO3,29,i,0,0,0
Cc1nc2c(C(=O)NCc3ccc(F)cc3)c[nH]n2c(=O)c1Cl,-3,i,-9,-2,46*
O=C(Nc1ccc(S(=O)(=O)N2CCOCC2)cc1)c1ccc(F)cc1,3,i,38*,0,-1
O=C(OCc1cn(Cc2cccc(Cl)c2)nn1)N1CCOCC1,nt,nt,nt,nt,1
Cc1ccc(-c2cc(O)cc3sc(=O)oc23)cc1C,-1,i,10*,5,10
CC(C)c1ccc(CN2CCC(Oc3ccc(C(=O)N4CCCC4)cc3)CC2)cc1,-4,i,3,0,-11
C/C(=N\Nc1ccc([N+](=O)[O-])cc1)c1ccco1,1,i,2,13,6
O=C(CN1c2ccccc2Sc2ccccc21)NNC(=O)Nc1ccc(Cl)cc1,6,i,39*,38,21
CN/N=C/c1ccc(C#N)cc1,-3,i,-17,1,1
O[C@@H]1CN(CC2CCCCC2)[C@@H](c2ccccc2)C[C@H]1n1cc(C2CC2)nn1,7,i,nt,-2,4
CC(C)(C)OC(=O)N1CCC2CCN(S(C)(=O)=O)CC21 (stereo not given),nt,nt,nt,nt,0
O=C(CCl)Nc1ccc(C(=O)NCC2COc3ccccc3O2)cc1 (stereo not given),nt,nt,nt,nt,4
SMILES,FAS TE block,Myeloid diff MLP,GRIN3A LBD mod,MPTP inh,rCAG binder
COc1cc(/C=C2\C(=O)ON=C2c2ccccc2)cc(Cl)c1O,-3,i,-9,36,7
O=C(CN1CCN(c2ccc(F)cc2)CC1)c1ccc(O)cc1O,-6,+,-2,0,2
COc1cc(/C=C/C(=O)OCC(=O)Nc2ccccc2Sc2ccc(Cl)cc2)ccc1O,29,i,15*,3,11
C/C(=N/NC(=O)CNC(=O)c1cccs1)c1ccc(Cl)cc1,2,i,21*,0,0
Nc1nonc1-n1nnc(C(=O)N/N=C/c2ccc(OCc3cccc(Cl)c3)cc2)c1CN1CCCCC1,19,i,-4,3,2
COc1ccc(-c2cc(C(=O)Nc3ccc(S(=O)(=O)Nc4onc(C)c4C)cc3)c3ccccc3n2)cc1,5,i,-4,1,75*
CCOc1cccc(-c2c(C(=O)N/N=C(\C)c3ccncc3)nnn2-c2nonc2N)c1,-3,i,-2,-1,2
CC(C)C[C@@]12C(=O)N(c3cccc(F)c3)C(=O)N1[C@H](c1ccc(Cl)cc1)[C@@H]1C(=O)N(C3CCCCC3)C(=O)[C@@H]12,62*,i,1,2,4
